Results: PubChem BioAssay (EPA / NIEHS)
Inconclusive results are not listed. Activity calls are given as the source filed them. How the source made its calls: active means hit-call score of the fitted dose curve at least 0.9, where 1 is the maximum; inconclusive means response in the unintended direction; inactive means score below 0.9.

System: not listed separately
Assay: TOX21_p53_BLA_p4_viability: Viability Assessment in the Tox21 HCT-116 p53 Agonism Beta-lactamase Assay, Phase 4 (AID 2283597);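 further: hits lower the luminescence signal meaning cytotoxicity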
How it was run: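 ATP content by CellTiter-Glo luminescence, 30 min RT, read after the beta-lactamase ratio step. Cells: HCT116, 4000/well, compound added after 5 h, exposure 16 h at 37C. Signal loss = reduced viability.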

| SMILES | outcome | AC50 |
| --- | --- | --- |
| CCCCCC[N+](=O)[O-] | inactive | – |
| C=CCN1CC[C@]23CCCC[C@H]2[C@H]1Cc1ccc(O)cc13 | inactive | – |
| CC1CC(CC2CCC(N)C(C)C2)CCC1N (stereo not given) | inactive | – |
| CCCC1CCCCN1 (stereo not given) | inactive | – |
| [Cl-].[Cl-].[Sn+2] | inactive | – |
| CC(C)=CCN1CC[C@]2(C)c3cc(O)ccc3C[C@H]1[C@H]2C | inactive | – |
| CCC(=O)O[C@@](Cc1ccccc1)(c1ccccc1)[C@@H](C)CN(C)C | inactive | – |
| CC(=O)CC(c1ccc(Cl)cc1)c1c(O)c2ccccc2oc1=O (stereo not given) | inactive | – |
| Cc1nnc2n1-c1sc(CCC(=O)N3CCOCC3)cc1C(c1ccccc1Cl)=NC2 | inactive | – |
| Nc1ccccc1-c1ccccc1 | inactive | – |
| O=C1C(=O)c2cccc3cccc1c23 | – | 33 µM (active) |
| CN(C)c1ccc(N=Nc2ccccc2)cc1 | inactive | – |
| NC(=S)c1c(Cl)cccc1Cl | inactive | – |
| CC(C)(C#N)C(C)(C)C#N | inactive | – |
| O=C1CC(=O)NC(=O)N1 | inactive | – |
| BrCC(Br)(Br)Br | inactive | – |
| CCCCC1C(=O)NC(=O)N(C2CCCCC2)C1=O (stereo not given) | inactive | – |
| [O]=[Cr](=[O])([OH])[O][Cr](=[O])(=[O])[OH] | – | 18.4 µM (active) [middle of 4 runs] |
| [Cl-].[Cl-].[Cl-].[Fe+3] | inactive | – |
| CC(=O)O[C@H]1CC[C@H]2[C@@H]3CCC4=CC(=O)CCC4=C3C=C[C@]12C | inactive | – |

Biological target: Cellular tumor antigen p53 (Homo sapiens) (UniProt P04637)
Sequence (P04637 whole entry, looked up): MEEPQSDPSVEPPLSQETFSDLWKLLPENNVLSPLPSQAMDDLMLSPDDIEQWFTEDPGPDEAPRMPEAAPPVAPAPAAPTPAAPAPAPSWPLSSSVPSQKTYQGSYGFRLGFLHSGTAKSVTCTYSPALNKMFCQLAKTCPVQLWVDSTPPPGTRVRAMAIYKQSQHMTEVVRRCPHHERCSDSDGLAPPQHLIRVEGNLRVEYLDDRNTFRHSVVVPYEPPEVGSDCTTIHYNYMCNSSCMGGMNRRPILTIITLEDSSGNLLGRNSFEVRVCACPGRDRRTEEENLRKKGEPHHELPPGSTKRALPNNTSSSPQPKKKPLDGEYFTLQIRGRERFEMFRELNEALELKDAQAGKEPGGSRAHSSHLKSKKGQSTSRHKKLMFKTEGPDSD
Assay: TOX21_p53_BLA_p5_ratio: Tox21 HCT-116 p53 Agonism Beta-lactamase Assay, Ratio, Phase 5 (AID 2283599)
How it was run: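 HCT-116 cells carrying a p53-inducible beta-lactamase reporter were seeded at 4000 cells/well and dosed after 5 h with compound in DMSO (217-fold dilution). After 16 h at 37C, CCF4-AM substrate was added for 2 h, and the 460/530 nm emission ratio was scored as gain-of-signal versus DMSO.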

| SMILES | outcome | AC50 |
| --- | --- | --- |
| NC(=S)C(N)=S | inactive | – |
| CCCC1CCCCN1 (stereo not given) | inactive | – |
| C1CCC2CCCCC2C1 (stereo not given) | inactive | – |
| CC(C)=CCN1CC[C@]2(C)c3cc(O)ccc3C[C@H]1[C@H]2C | inactive | – |
| CCC(=O)O[C@@](Cc1ccccc1)(c1ccccc1)[C@@H](C)CN(C)C | inactive | – |
| Cc1nnc2n1-c1sc(CCC(=O)N3CCOCC3)cc1C(c1ccccc1Cl)=NC2 | inactive | – |
| O=C([O-])c1ccccn1.O=C([O-])c1ccccn1.O=C([O-])c1ccccn1.[Cr+3] | inactive | – |
| Nc1ccccc1-c1ccccc1 | inactive | – |
| CCCCCCC(=O)O[C@H]1CC[C@H]2[C@@H]3CC[C@H]4CC(=O)C=C(C)[C@]4(C)[C@H]3CC[C@]12C | inactive | – |
| Cc1ccc(Cl)c(O)c1 | inactive | – |
| CCC1COC(Cn2cncn2)(c2ccc(Cl)cc2Cl)O1 (stereo not given) | inactive | – |
| CC(C)CCC(=O)O[C@H]1CC[C@H]2[C@@H]3CCC4=CC(=O)CC[C@]4(C)[C@H]3CC[C@]12C | inactive | – |
| O=C1C(=O)c2cccc3cccc1c23 | inactive | – |
| O=[N+]([O-])c1cccc2cccnc12 | inactive | – |
| NC(=S)c1c(Cl)cccc1Cl | inactive | – |
| CC(C)(C#N)C(C)(C)C#N | inactive | – |
| CC[N+]1(C)CCCC(OC(=O)C(O)(c2ccccc2)c2ccccc2)C1 (stereo not given) | inactive | – |
| C=CCBr | inactive | – |
| CCCC[N+]1(C)[C@@H]2CC(OC(=O)[C@H](CO)c3ccccc3)C[C@H]1[C@@H]1O[C@@H]12 (stereo not given in full) | inactive | – |
| O=C1CC(=O)NC(=O)N1 | inactive | – |
| c1cc2c(c(NC3=NCCN3)c1)CCCC2 | inactive | – |
| BrCC(Br)(Br)Br | inactive | – |
| CCCCC1C(=O)NC(=O)N(C2CCCCC2)C1=O (stereo not given) | inactive | – |
| [O]=[Cr](=[O])([OH])[O][Cr](=[O])(=[O])[OH] | – | 13.2 µM (active) [middle of 4 runs] |
| CC(=O)O[C@H]1CC[C@H]2[C@@H]3CCC4=CC(=O)CCC4=C3C=C[C@]12C | inactive | – |

System: not listed separately
Assay: TOX21_p53_BLA_p5_viability: Viability Assessment in the Tox21 HCT-116 p53 Agonism Beta-lactamase Assay, Phase 5 (AID 2283600)
How it was run: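 ATP luminescence (CellTiter-Glo, 30 min, RT) served as the viability read-out, with loss of signal indicating cytotoxicity. Compounds in DMSO were pinned at a 217-fold dilution onto 4000 cells/well and incubated 16 h, 37C.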

| SMILES | outcome | AC50 |
| --- | --- | --- |
| CCCCCC[N+](=O)[O-] | inactive | – |
| C=CCN1CC[C@]23CCCC[C@H]2[C@H]1Cc1ccc(O)cc13 | inactive | – |
| CC1CC(CC2CCC(N)C(C)C2)CCC1N (stereo not given) | inactive | – |
| NC(=S)C(N)=S | inactive | – |
| [Cl-].[Cl-].[Sn+2] | inactive | – |
| CC(C)=CCN1CC[C@]2(C)c3cc(O)ccc3C[C@H]1[C@H]2C | inactive | – |
| CCC(=O)O[C@@](Cc1ccccc1)(c1ccccc1)[C@@H](C)CN(C)C | inactive | – |
| Cc1nnc2n1-c1sc(CCC(=O)N3CCOCC3)cc1C(c1ccccc1Cl)=NC2 | inactive | – |
| O=C([O-])c1ccccn1.O=C([O-])c1ccccn1.O=C([O-])c1ccccn1.[Cr+3] | inactive | – |
| CCCCCCC(=O)O[C@H]1CC[C@H]2[C@@H]3CC[C@H]4CC(=O)C=C(C)[C@]4(C)[C@H]3CC[C@]12C | inactive | – |
| Cc1ccc(Cl)c(O)c1 | inactive | – |
| COc1ccc(OC)c([C@@H](O)[C@H](C)N)c1 | inactive | – |
| CC(C)CCC(=O)O[C@H]1CC[C@H]2[C@@H]3CCC4=CC(=O)CC[C@]4(C)[C@H]3CC[C@]12C | inactive | – |
| CN(C)c1ccc(N=Nc2ccccc2)cc1 | inactive | – |
| O=[N+]([O-])c1cccc2cccnc12 | inactive | – |
| CC(C)(C#N)C(C)(C)C#N | inactive | – |
| CC(N)Cc1ccc(O)cc1 (stereo not given) | inactive | – |
| CC[N+]1(C)CCCC(OC(=O)C(O)(c2ccccc2)c2ccccc2)C1 (stereo not given) | inactive | – |
| CCCC[N+]1(C)[C@@H]2CC(OC(=O)[C@H](CO)c3ccccc3)C[C@H]1[C@@H]1O[C@@H]12 (stereo not given in full) | inactive | – |
| c1cc2c(c(NC3=NCCN3)c1)CCCC2 | inactive | – |
| BrCC(Br)(Br)Br | inactive | – |
| CCCCC1C(=O)NC(=O)N(C2CCCCC2)C1=O (stereo not given) | inactive | – |
| [O]=[Cr](=[O])([OH])[O][Cr](=[O])(=[O])[OH] | – | 28.1 µM (active) [middle of 4 runs] |
| [Cl-].[Cl-].[Cl-].[Fe+3] | inactive | – |
| CCOC(=O)C(Cl)C(C)=O (stereo not given) | inactive | – |
